For test [1], the target named is Protein phosphatase 1D (Homo sapiens) (UniProt O15297). The test is described as follows: RapidFire Mass Spectrometry qHTS Assay for Modulators of WT P53-Induced Phosphatase 1 (WIP1) (AID 1347424).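 Also: amount of dephosphorylated VEPPL-S-QETFS peptide product formed by WIP1; series mostly up to about 63 µM.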 The method, boiled down:
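10 nM WIP1 preincubated with compounds 1 hr at room temperature in pH 7.5 Tris buffer with 30 mM MgCl2, 1 mM TCEP; 2 uM VEPPL-pS-QETFS phosphopeptide for 5 min, formic acid quench; dephosphorylated product quantified by RapidFire MS against labelled standard.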
A general note: Quantitative high-throughput screening tests each substance at several concentrations.

The target is the same in test [2]. The test is described as follows: Rhodamine-PBP qHTS Assay for Modulators of WT P53-Induced Phosphatase 1 (WIP1) (AID 1347425). The method, boiled down: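 Steps: enzyme with Rh-PBP sensor and compounds, room-temperature incubation of 1 hr, baseline read, addition of VEPPL-pS-QETFS (10 uM final), kinetic fluorescence reads at 525/598 nm. Activity equals final minus baseline signal.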

The nature of test [3]: Primary qHTS for inhibitors of La Crosse Virus (LACV) - induced cell death in SH-SY5Y cells (AID 1508616).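 Also: top concentration of the series differs between compounds; higher means more rescue of cells from virus-induced death.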 The method, boiled down:
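Readout was luminescence from ATPLite 1step added after a 6-day LACV infection (0.01 MOI) of SH-SY5Y cells that had received pin-transferred compound 24 hr after seeding.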

Test [4] has as its target Calcium and integrin-binding protein 1 (Homo sapiens) (UniProt Q99828). Description: Primary qHTS for Identification of Calcium Integrin Binding Protein 1 (CIB1) Competitor (AID 1508620). Also: top concentration of the series differs between compounds. The method, boiled down: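 Fluorescence polarization competition: GST-tagged CIB1 (1 uM final) preincubated with compound 15 min at room temperature, then FITC-labelled alphaIIb peptide (100 nM final) added. After 15 min at room temperature, polarization read at Ex 480/Em 540.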

Test [5] in a line: Primary qHTS for small molecule stabilizers of the endoplasmic reticulum resident proteome: Secreted ER Calcium Modulated Protein (SERCaMP) assay (AID 1508630). The method in brief: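 GLuc-SERCaMP-expressing SH-SY5Y cells, pretreated 16 h with compound, are challenged with thapsigargin to empty ER calcium stores; after 4 h, coelenterazine is added directly to the medium and luminescence is imaged.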

A short description of test [6]: A High-Content qHTS Against Drug Library for the Identification of Small Molecules that Inhibit DYT1 Early Onset Primary Dystonia-Associated Cell Pathology (AID 1645839; calls by dose curve; also: series mostly up to about 46 µM). The method in brief:
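Flp-In T-REx 293 cells with tetracycline-inducible EGFP-delE hTOR1A (WT EGFP-hTOR1A as reference), 800 cells/well; compound added with tetracycline, 48 h at 37 C. Fixed, permeabilized cells imaged; %pathology (punctate TorsinA) primary, cell count counterscreen.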

In test [7] the target is Cytochrome P450 2D6 (Homo sapiens) (UniProt P10635). Description: Cytochrome P450 family 2 subfamily D member 6 (CYP2D6) small molecule antagonists: luciferase biochemical (cell-free) qHTS assay (AID 1645840; active = well fitted curve in the direction sought with a large enough effect in the repeat runs; an effect the other way counts as inactive or inconclusive; also: nearly all actives have a fitted effect of over 55% in size; also: potency is read from the fitted curve at half-maximal effect). The method in brief:
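P450-Glo luminescent screen: recombinant CYP2D6 enzyme–proluciferin substrate mix preincubated with compound 10 min at room temperature, then NADPH regeneration added for 1 h at room temperature. Detection reagent added for 20 min; luciferin light read as relative luminescence units.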

Test [8] concerns the target Cytochrome P450 2C9 (Homo sapiens) (UniProt P11712). Description: Cytochrome P450 family 2 subfamily C member 9 (CYP2C9) small molecule antagonists: luciferase biochemical (cell-free) qHTS assay (AID 1645842; active = well fitted curve in the direction sought with a large enough effect in the repeat runs; an effect the other way counts as inactive or inconclusive; also: nearly all actives have a fitted effect of over 55% in size; also: potency is read from the fitted curve at half-maximal effect). The method, boiled down: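 Luminescence, after 20 min with luciferin detection reagent, reflected CYP2C9 turnover during a 1 h NADPH-driven reaction at 37C. Enzyme-substrate mix contained 0.4% bovine serum albumin and was preincubated with compound 10 min at room temperature.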

In test [9] the target is Calcium and integrin-binding protein 1 (Homo sapiens) (UniProt Q99828). Description: Confirmatory qHTS for Identification of Calcium Integrin Binding Protein 1 (CIB1) Competitor (AID 1508617). Also: potency is read from the fitted curve at half-maximal effect; nearly all actives have a fitted effect of over 65% in size. The method, boiled down:
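Binding competition between test compounds and fluorescent alphaIIb peptide for 1 uM CIB1-GST is monitored by FP at 480/540 nm. Final compound range is up to 114 uM; unlabeled peptide serves as reference competitor.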

Test [10] can be described thus: Primary qHTS for inhibitors of nuclear receptor binding SET domain protein 2 (NSD2) in an isogenic RCH-ACV NSD2 p.E1099K mutant (9B) (AID 1645876). Also: nearly all actives have a fitted effect of over 70% in size. Also: potency is read from the fitted curve at half-maximal effect.
A short description of test [11]: Primary qHTS for inhibitors of nuclear receptor binding SET domain protein 2 (NSD2) in an RCH-ACV wild type WT cells (2C) (AID 1645877). Also: nearly all actives have a fitted effect of over 70% in size. Also: potency is read from the fitted curve at half-maximal effect.
The nature of test [12]: qHTS to identify inhibitors of the type 1 interferon - major histocompatibility complex class I in skeletal muscle: primary screen against the NCATS Mechanism Interrogation Plate v5.0 (MIPE) Libary (AID 1347411). Also: potency is read from the fitted curve at half-maximal effect; nearly all actives have a fitted effect of over 65% in size. The method, boiled down: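 Cells were genome-edited human myoblasts carrying a HiBit tag on endogenous HLA-B. They were treated with IFN-beta (4.0 ng/ml) and titrated compounds (top 46 uM) for 24 hrs before lytic HiBiT detection.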

Experimental findings from PubChem BioAssay (NCATS) are described below.

Where “and” joins values, the source holds several entries; their conditions need not be identical. Equal entries are not always repeated. Inconclusive results are not listed. Calls of active or inactive are those of the source. Unless noted, calls follow the shape of the dose curve; as a rule, active = well fitted curve in the direction sought with a large enough effect; inconclusive = small, poorly fitted or top-dose-only effect, or another doubt; inactive = no such curve, though single readings can be large; an effect the other way counts as inactive or inconclusive.

Chain of Protein phosphatase 1D (Homo sapiens) (O15297 whole entry, looked up): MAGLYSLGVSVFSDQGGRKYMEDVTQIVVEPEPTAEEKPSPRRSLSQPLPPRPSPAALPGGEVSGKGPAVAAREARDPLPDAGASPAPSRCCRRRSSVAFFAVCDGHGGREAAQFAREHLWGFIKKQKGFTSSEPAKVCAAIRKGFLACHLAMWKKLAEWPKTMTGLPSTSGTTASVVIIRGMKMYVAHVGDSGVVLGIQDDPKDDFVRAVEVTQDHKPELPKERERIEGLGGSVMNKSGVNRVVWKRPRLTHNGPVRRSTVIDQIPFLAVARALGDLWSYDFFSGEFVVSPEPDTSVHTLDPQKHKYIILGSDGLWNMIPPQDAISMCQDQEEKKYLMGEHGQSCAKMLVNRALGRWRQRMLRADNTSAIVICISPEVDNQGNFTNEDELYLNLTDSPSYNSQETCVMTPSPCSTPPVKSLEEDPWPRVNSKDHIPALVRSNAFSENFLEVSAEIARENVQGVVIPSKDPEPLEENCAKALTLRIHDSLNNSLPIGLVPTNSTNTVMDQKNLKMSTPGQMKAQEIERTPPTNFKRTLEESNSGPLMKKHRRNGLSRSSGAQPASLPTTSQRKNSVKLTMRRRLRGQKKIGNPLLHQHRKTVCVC
Chain of Cytochrome P450 2D6 (Homo sapiens) (P10635 whole entry, looked up): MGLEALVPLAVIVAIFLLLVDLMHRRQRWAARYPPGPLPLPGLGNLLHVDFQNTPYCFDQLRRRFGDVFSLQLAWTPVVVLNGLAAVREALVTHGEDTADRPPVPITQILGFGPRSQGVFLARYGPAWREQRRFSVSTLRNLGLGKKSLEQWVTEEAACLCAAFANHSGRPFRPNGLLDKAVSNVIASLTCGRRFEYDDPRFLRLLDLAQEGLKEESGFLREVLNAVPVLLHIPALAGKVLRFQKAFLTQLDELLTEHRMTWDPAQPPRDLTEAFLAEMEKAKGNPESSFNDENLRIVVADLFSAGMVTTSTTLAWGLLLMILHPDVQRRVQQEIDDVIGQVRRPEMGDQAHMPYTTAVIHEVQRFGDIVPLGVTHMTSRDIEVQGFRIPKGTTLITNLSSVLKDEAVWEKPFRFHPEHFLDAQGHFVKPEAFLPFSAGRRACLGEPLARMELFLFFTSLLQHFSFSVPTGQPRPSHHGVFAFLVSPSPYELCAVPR
Chain of Calcium and integrin-binding protein 1 (Homo sapiens) (Q99828 whole entry, looked up): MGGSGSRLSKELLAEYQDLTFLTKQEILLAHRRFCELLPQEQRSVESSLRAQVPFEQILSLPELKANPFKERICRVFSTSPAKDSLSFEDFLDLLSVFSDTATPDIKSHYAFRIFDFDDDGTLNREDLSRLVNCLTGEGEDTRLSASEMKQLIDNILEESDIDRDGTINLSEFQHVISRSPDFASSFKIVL
Chain of Cytochrome P450 2C9 (Homo sapiens) (P11712 whole entry, looked up): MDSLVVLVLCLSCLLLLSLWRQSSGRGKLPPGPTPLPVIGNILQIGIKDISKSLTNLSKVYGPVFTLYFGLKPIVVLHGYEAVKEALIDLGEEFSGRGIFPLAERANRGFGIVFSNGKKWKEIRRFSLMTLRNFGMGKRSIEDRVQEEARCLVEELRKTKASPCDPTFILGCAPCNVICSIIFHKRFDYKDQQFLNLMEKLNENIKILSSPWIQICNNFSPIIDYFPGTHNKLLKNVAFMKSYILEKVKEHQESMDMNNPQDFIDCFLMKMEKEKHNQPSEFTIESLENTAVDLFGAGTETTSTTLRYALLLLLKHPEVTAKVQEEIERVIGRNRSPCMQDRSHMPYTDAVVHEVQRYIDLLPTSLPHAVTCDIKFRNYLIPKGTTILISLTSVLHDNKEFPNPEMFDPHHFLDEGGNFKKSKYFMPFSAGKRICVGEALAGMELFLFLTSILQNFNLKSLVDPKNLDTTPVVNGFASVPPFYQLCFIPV

Consider `N[C@H]1CN(c2c(F)cc3c(=O)c(C(=O)O)cn(C4C[C@@H]4F)c3c2Cl)CC12CC2` (stereo not given in full), for which the Potency entry in [1], in test [4], in [7] and in test [8] was “inactive” each time. Further, the call in [2], in test [3], in test [5] and in test [6] was inactive.

Regarding `Cc1coc2c1C(=O)C(=O)c1c-2ccc2c(C)cccc12`, the Potency in test [9] was 39.8 µM (active); in test [7], 3.38 µM (active); in test [8], 9.52 µM (active). For the same compound, the Potency entry in test [4], in [10] and in [11] was “inactive” throughout.

Turning to `NC(=O)c1ncn([C@@H]2O[C@H](CO)[C@@H](O)[C@@H]2O)c1N`, the Potency entry in test [4] was “inactive”.

Turning to `COc1cccc2c1C(=O)c1c(O)c3c(c(O)c1C2=O)C[C@@](O)(C(=O)CO)C[C@@H]3O[C@H]1C[C@H](N)[C@H](OC2CCCCO2)[C@H](C)O1` (stereo not given in full), the Potency in test [12] is 2.62 µM (active) and 2.34 µM (active); in test [10], 93.4 nM (active) and 2.63 µM (active); in test [11], 52.5 nM (active) and 2.95 µM (active). Also, in test [5], the result was inactive.

For the compound `CNC(=O)c1cccc(-c2ccc3c(N4CCOC[C@H]4C)nc(N4CCOC[C@H]4C)nc3n2)c1`, in test [4], the Potency entry is “inactive”.

Consider `CC(C=CC1=C(C)CCCC1(C)C)=CC=CC(C)=CC(=O)Nc1ccc(O)cc1`, for which the Potency result in [4] was “inactive”.

Consider `CCn1c(=O)c2c(nc(C=Cc3ccc(OC)c(OC)c3)n2C)n(CC)c1=O`, for which the Potency entry in [1], in [4], in test [7], in test [10] and in [11] was “inactive” in each case. For the same compound, the compound was classed as inactive in test [2], in [3], in [5] and in test [6].
